Source: PubChem BioAssay
The list is not random: actives were taken first. Their share in the collection is about 1.9%.
IEC-6 cytotox: counter-screen for KLF5 inhibitors: cytotoxicity in IEC-6 cells. IEC-6 cytotoxicity, luminescence viability. inhibition, % at 5 µM. 290,000 tested, 0.78% active; in the data active = inhibition above about 22%;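 also: 0% = plate median of test compound wells and 100% = cytotoxic reference compound wells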
APP 5UTR inh: APP translation inhibition; inhibition, % at 2 µM; 190,000 tested, 0.82% active; SH-SY5Y APP 5'UTR-luciferase reporter, luminescence;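 active = inhibition above a set limit, derived from the sample mean plus 3 SD, cut at about 45% in these data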
KLF5 inhibitor: suppresses KLF5 promoter-driven expression. DLD-1 KLF5 promoter-luciferase reporter, luminescence. inhibition, % at 5 µM. 290,000 tested, 0.23% active. AID 1700;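 active = inhibition above a per-plate limit of that plate's mean compound inhibition plus 3 SD, cut at about 60% in these data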;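 also: 0% = DMSO wells and 100% = LY294002 at 200 µM; higher means less KLF5 promoter-driven luciferase light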
Ba/F3 V617F tox: reduce viability of Ba/F3 cells dependent on JAK2V617F; Ba/F3 EpoR-JAK2V617F viability, ATP luminescence; inhibition, % at 5.6 µM; 220,000 tested, 1.1% active;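 active = inhibition above the campaign mean plus 3 SD over all tested compounds, cut at about 24% in these data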;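 also: cytokine-independent growth of Ba/F3 cells driven by EpoR plus mutant JAK2; 0% = DMSO-treated cells and 100% = JAK inhibitor I control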
BaF3 parental: counter-screen for JAK2V617F inhibitors: parental Ba/F3 viability inhibitors | AID 1486 | CellTiter-Glo ATP luminescence | inhibition, % at 5.6 µM | 220,000 tested, 1.1% active;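 active = inhibition above a per-campaign cutoff, the mean inhibition of all tested compounds plus 3 SD, cut at about 27% in these data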;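 also: 0% = DMSO wells and 100% = JAK Inhibitor I control wells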
* = called active by the depositor; · = not tested or not shown.

SMILES | IEC-6 cytotox | APP 5UTR inh | KLF5 inhibitor | Ba/F3 V617F tox | BaF3 parental
CCN(C(=S)NCCOC)c1cccc2ccccc12 | 2 | 1 | -15 | 32* | 27*
CCc1ccc(C(=O)/C=C/c2ccc([N+](=O)[O-])o2)cc1 | 0 | 54* | 0 | -3 | 2
Cc1ccccc1C(=O)NNC(=O)C12CC3CC(CC(C3)C1)C2 | 2 | 13 | 4 | -3 | -6
Cc1ccc(CCC(=O)Nc2ncc(Cc3cccc(Cl)c3Cl)s2)o1 | -2 | 96* | 5 | 0 | 0
CC[n+]1c(/C=C2/C=C(C)CC(C)C2)sc2ccccc21 (stereo unspecified) | 1 | 9 | -25 | 60* | 55*
COc1ccc(OC)c(N/C(C)=C/C(=O)c2ccccc2)c1 | -16 | -77 | -32 | -2 | -1
COc1ccc(CC2(CO)CCN(CC3=Cc4cc(Cl)ccc4OC3)CC2)cc1 | -1 | 14 | -12 | 37* | 39*
O=C1NC(=O)C(CC(=O)N(Cc2cccs2)C2(C(=O)NC3CCCCC3)CCCCC2)N1 (stereo unspecified) | 0 | 5 | -22 | 5 | 88*
CCc1nnc(N/N=C/c2cc(Br)c(O)cc2O)n1N | -8 | · | -27 | · | ·
O=C(Oc1ccccc1)c1cccc2cccc(C(=O)Oc3ccccc3)c12 | 2 | · | -4 | -8 | 4
CC(=O)Nc1ccc(NS(=O)(=O)c2ccc(-c3cnc(C4CC4)o3)cc2)cc1 | 5 | · | -13 | · | ·
Cc1nc(C)c(-c2csc(Nc3ccc(N)cc3)n2)s1 | 4 | · | 4 | · | ·
CN1CCN(Cc2nc3ccccc3c(=O)n2Cc2nc(-c3cccc([N+](=O)[O-])c3)cs2)CC1 | 13 | -6 | -21 | 13 | -3
CCn1c(SCC(=O)NC2CCCC2)nnc1-c1ccccn1 | -9 | · | -6 | · | ·
Cc1ccc(C(=O)OC(C)CN2C(C)CCCC2C)cc1 (stereo unspecified) | -1 | · | 16 | · | ·
CN1CCN(C(=O)Nc2cccc(-c3ccccc3)c2)CC1 | -9 | · | -25 | -4 | 0
Cc1oc2c(c(=O)c1C)C(=O)CC(c1ccccc1)C2 (stereo unspecified) | 1 | 6 | -30 | -2 | 5
Cc1ccc(NC(=O)COC(=O)c2ccc([N+](=O)[O-])s2)c(C)c1 | -1 | 58* | 0 | -2 | 4
Cc1ccc(/C=N/NC(=O)c2ccncc2)s1 | 0 | · | -16 | -1 | -1
CC[n+]1c(C)n(-c2ccccc2)c2ccc(C(=O)OC)cc21 | -3 | -11 | -5 | 36* | 55*
CCN(CC)CCSc1nnc2c3ccccc3n(Cc3ccccc3)c2n1 | 5 | · | -3 | 29* | 49*
CCOC(=O)C1C(c2cccc(F)c2)NC(=S)NC1(O)C(F)(F)F (stereo unspecified) | -1 | 9 | -12 | 3 | 8
FC(F)(F)c1ccccc1NC(=S)NN=C1CCCCCC1 | 7 | 93* | -14 | -2 | 0
Cc1ccccc1NC(=S)N(CCc1c(C)[nH]c2ccc(F)cc12)Cc1cccnc1 | -5 | 10 | -18 | -1 | 8
Cc1ccc(-c2nnc(SCC(=O)N(C)C)nc2-c2ccc(C)cc2)cc1 | -8 | · | -18 | · | ·
SMILES | IEC-6 cytotox | APP 5UTR inh | KLF5 inhibitor | Ba/F3 V617F tox | BaF3 parental
CCCn1c(NCc2ccco2)nc2c1c(=O)n(C)c(=O)n2C | -5 | 0 | -6 | -2 | 6
COc1cccc(C2CC(c3cccs3)=NN2C(=O)CSc2nc3c(cnn3-c3ccc(F)cc3)c(=O)[nH]2)c1OC (stereo unspecified) | -5 | 55* | -3 | -3 | 1
CCN1/C(=C/C=C/C=C/C=C/c2sc3ccccc3[n+]2CC)Sc2ccccc21 | 4 | · | -11 | · | ·
COc1ccc(-c2c[n+](CC(=O)c3ccccc3)c3n2CCCCC3)cc1 | -2 | · | -27 | 48* | 60*
O=[N+]([O-])c1ccc(O)c(/C=N/Nc2nc3ccccc3[nH]2)c1 | 4 | 81* | 24 | -1 | 5
O=c1c2ccccc2[nH]c(=S)n1Cc1cccnc1 | 2 | 56* | 6 | -2 | 1
Cc1ccccc1C(=O)Nc1cccc(C(=O)N/N=C/c2cc(Cl)cc([N+](=O)[O-])c2O)c1 | -2 | -5 | -13 | 5 | 8
CCOC(=O)/C(=N/Nc1ccc(C)cc1)S(=O)(=O)c1ccc(Cl)cc1 | 4 | 63* | 1 | -1 | 6
COc1cc(CCC(=O)OCC(=O)Nc2ccc(F)c(F)c2)cc(OC)c1OC | -4 | · | 3 | · | ·
N=c1ccn(CC(=O)c2ccc(-c3ccccc3)cc2)cc1 | 4 | 8 | -3 | 98* | 75*
CCN(CC)CCn1c(=S)[nH]c2cc(C(=O)N3CC=C(c4ccccc4)CC3)ccc2c1=O | 2 | -16 | -8 | -1 | 10
CCOc1ccc(N(C)S(=O)(=O)c2cc(-c3cc(C)no3)ccc2C(C)C)cc1 | 1 | · | -16 | · | ·
C=CCn1c(Cc2cccs2)nnc1SCC(=O)Nc1ccc(C(=O)OCC)cc1 | -1 | 47* | -13 | 0 | 0
Cc1ccc(C(=O)c2cc([N+](=O)[O-])ccc2N2CCCCC2)c(C)c1 | 89* | 96* | 37 | 88* | 87*
COc1ccc(S(=O)(=O)NC2CCCC2)cc1C(N)=O | -2 | · | -11 | · | ·
Oc1ccc2ccccc2c1/C=N/Nc1ccccc1 | 0 | -16 | -21 | -4 | 1
O=C(Cn1ncc2c1-c1ccccc1OC2)N1CCN(Cc2ccc3c(c2)OCO3)CC1 | -2 | -15 | -2 | 1 | 9
N#Cc1cc(N)c(Nc2ccccc2)cc1C#N | 16 | -5 | 17 | 15 | 37*
COc1ccc(N2CCN(S(=O)(=O)c3cnc[nH]3)CC2)cc1 | 1 | · | -23 | -4 | 4
CCOc1ccc(CCNC(=O)CSc2nc3ncc(Cl)cc3[nH]2)cc1OCC | -6 | · | -25 | · | ·
COC(=O)CCNC(=O)c1ccc2nc(Cc3ccc(OC)c(OC)c3)oc2c1 | -3 | · | -60 | · | ·
CCOc1ccc(NC(C(=O)Nc2cccc(C(C)=O)c2)c2ccccc2)cc1 (stereo unspecified) | 6 | 5 | 11 | 51* | 54*
COc1ccccc1C(=O)COC(=O)c1ccc(N(C)C)cc1 | -9 | -142 | -71 | 0 | 1
O=C(NC(c1ccc(Cl)cc1)c1cc(Cl)c2cccnc2c1O)c1cccnc1 (stereo unspecified) | 5 | 79* | -14 | 4 | 9
CC(C)Cn1cnc2c(=O)oc3ccccc3c21 | -7 | 3 | -18 | -1 | 1
SMILES | IEC-6 cytotox | APP 5UTR inh | KLF5 inhibitor | Ba/F3 V617F tox | BaF3 parental
O=C1C=CC(=O)N1c1ccc(O)cc1 | -4 | · | 1 | 2 | -3
C=C(C)COc1ccc(-c2[nH]ncc2-c2ccc(Br)cc2)c(O)c1 | 5 | 79* | 23 | 10 | 4
COc1ccc(COc2cc(-c3cccc(OC)c3)nc3ccc(NC(=O)c4ccc(OC)cc4)cc23)cc1 | 19 | 56* | 1 | 78* | 53*
CCOc1ccc(C(=S)N2CCCC2)c(OCC)c1 | 5 | · | -19 | · | ·
CC(C)(C)C1=CC(=Nc2ccccc2N)C=C(C(C)(C)C)C1=O | 0 | 0 | -25 | -1 | 7
CC(C)Cn1c(N)c(C(=O)COC(=O)CC23CC4CC(CC(C4)C2)C3)c(=O)n(C)c1=O | 11 | 10 | -16 | 36* | 42*
